High-throughput results: PubChem BioAssay, Sanford-Burnham Center for Chemical Genomics
Only some compounds are listed: those with a hit (about 28% of all), similar ones and a draw of the others.
CYP2C9 inh = inhibitors of human CYP2C9; inhibition, % at 5 µM; 96,000 tested, 20% active; CYP2C9 Supersomes, luciferin-H conversion, luminescence;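 active = blocking of liver enzyme CYP2C9 beyond about 50% at 5 µM, limit read from the data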
CD11b adhes enh = enhancers of human CD11b/CD18 binding to fibrinogen; activation, % at 10 µM; P05107+P11215; AID 1499; 93,000 tested, 0.07% active; K562 CD11b/CD18 adhesion to fibrinogen, ATPlite luminescence;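 active = 10 µM primary screen giving 50% or more activity, confirmed by 40% or more on retest at that dose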
CYP2C19 inhib = human CYP2C19 inhibition; P33261; CYP2C19 Supersomes, luciferin-H EGE luminescence, 30 min; inhibition, % at 5 µM; 96,000 tested, 21% active;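 active = CYP2C19 inhibition above a set limit at 5 µM in the primary screen, cut at about 50% in these data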;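 note: plate controls were negative control wells for no effect and 2.5 mM tranylcypromine positive control for full effect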
Target sequence (P33261 whole entry, looked up): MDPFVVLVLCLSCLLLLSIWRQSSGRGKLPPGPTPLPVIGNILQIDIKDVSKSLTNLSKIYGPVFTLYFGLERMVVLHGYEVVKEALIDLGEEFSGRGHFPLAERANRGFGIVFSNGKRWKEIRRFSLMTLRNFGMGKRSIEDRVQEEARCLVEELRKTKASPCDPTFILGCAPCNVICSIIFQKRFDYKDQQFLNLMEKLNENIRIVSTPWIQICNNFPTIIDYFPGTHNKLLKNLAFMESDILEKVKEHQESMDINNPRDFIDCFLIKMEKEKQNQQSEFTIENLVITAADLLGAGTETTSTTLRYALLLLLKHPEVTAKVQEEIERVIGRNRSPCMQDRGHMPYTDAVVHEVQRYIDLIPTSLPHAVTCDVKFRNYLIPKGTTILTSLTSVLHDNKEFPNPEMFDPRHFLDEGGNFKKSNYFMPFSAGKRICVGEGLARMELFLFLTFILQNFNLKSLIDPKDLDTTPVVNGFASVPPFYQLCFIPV
Mac1 fbg inh = CD11b/CD18-fibrinogen binding inhibition. inhibition, % at 10 µM. P05107+P11215. 93,000 tested, 0.54% active. K562 CD11b/CD18 adhesion to fibrinogen, ATPlite luminescence; Mn2+ added to activate the integrin;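 active = primary inhibition of 50% or more at 10 µM, then 40% or more on retest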
CYP2C19 act = cytochrome P450 2C19 (human) activation | P33261 | recombinant CYP2C19, luciferin-H EGE luminescence; stronger effect = higher value; 0 = fully inhibited enzyme, 1 = untreated enzyme | activation factor at 5 µM | 96,000 tested, under 10 active | AID 1025;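 active = activation factor of at least 2 at 5 µM in the primary screen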;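 note: 0 = wells with 2.5 mM tranylcypromine and 1 = vehicle-only wells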
CYP2C9 act = increases human cytochrome P450 2C9 activity | recombinant CYP2C9, luciferin-H conversion, luminescence; stronger effect = higher value; factor 1 = untreated enzyme, 0 = blocked | activation factor at 5 µM | 96,000 tested, 1.4% active | AID 1024;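 active = activation factor of 2 or more for CYP2C9 at a 5 µM dose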;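 note: 0 = sulfaphenazole-blocked wells and 1 = vehicle-only wells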
An asterisk follows results filed as active; / = no result given.

SMILES	CYP2C9 inh	CD11b adhes enh	CYP2C19 inhib	Mac1 fbg inh	CYP2C19 act	CYP2C9 act
Cc1c(C)[n+](=O)c2c(n1[O-])CCCCC2	12	0	-4	-8	1	0.9
C#CC(C)(CC)NC(=O)Cn1nnc(-c2ccc(S(C)(=O)=O)cc2)n1 (configuration not stated)	17	-7	0	3	1	0.8
O=C(c1ccc(Cl)cc1)N(Cc1cccs1)C1CCS(=O)(=O)C1 (configuration not stated)	5	1	17	-22	0.8	1
CCNC(=O)COC(=O)c1cc(-c2ccc(OC)cc2)nc2ccccc12	61*	/	16	/	0.8	0.4
O=C(O)CCc1n[nH]c(=S)[nH]c1=O	-12	-3	-2	-6	1	1.1
CCOCCCNCc1ccc(OC)cc1	-4	1	25	-1	0.8	1
COc1cccc(-n2c(C)c(C(C)=O)c(C(C)=O)c2C)c1	78*	-4	77*	-6	0.2	0.2
CCc1nnc(NC(=O)CSc2nc(-c3ccc(F)cc3)cc(-c3ccccc3)c2C#N)s1	/	0	/	-3	/	/
Cc1ccc(S(=O)(=O)NC(CC(=O)O)c2ccccc2)cc1 (configuration not stated)	10	-4	-9	13	1.1	0.9
O=C(Cc1ccc(S(=O)(=O)N2CCOCC2)s1)Nc1nc2c(s1)CCCC2	39	13	16	25	0.8	0.6
CSc1ccc(S(=O)(=O)Nc2ccc(S(=O)(=O)Nc3ccc(C)cc3)cc2)cc1	100*	4	95*	18	0.1	0
Cc1cc(C)nc(N(C#N)CCOc2ccccc2)n1	-52	12	44	2	0.6	1.5
COc1ccc(OCCCC(=O)Nc2cccnc2)cc1	25	-4	26	10	0.7	0.8
COc1ccc2nc(NC(=O)Cc3ccc(OC)c(S(=O)(=O)N4CCOCC4)c3)sc2c1	38	-1	55*	-20	0.5	0.6
Cc1ccc(C)c(N(C)C(=O)COc2cc(=O)n(C)c3ccccc23)c1	35	-2	34	-6	0.7	0.6
O=c1[nH]c(Nc2ccc(F)cc2)cc2ccccc12	78*	4	86*	13	0.1	0.2
N#CCCn1c(SCC(=O)NCCc2ccc(F)cc2)nc2ccccc21	47	-2	82*	-8	0.2	0.5
COc1ccc(NC(=O)CSc2nc3sc(C)c(C)c3c(=O)n2Cc2ccco2)cc1	79*	-2	62*	2	0.4	0.2
CC1(C)Cc2cccc(OCC(=O)Nc3cc(C(F)(F)F)ccc3N3CCOCC3)c2O1	51*	-4	19	17	0.8	0.5
Cc1cc(C)nc(-n2nc(C)cc2NC(=O)CN2CCc3ccccc3C2)n1	89*	-3	86*	0	0.1	0.1
COC(=O)CSc1nc(C2CC2)cc(C(F)(F)F)c1C#N	0	-2	66*	-10	0.3	1
Cc1ccc(SC(C)c2nc(-c3cccnc3)no2)cc1 (configuration not stated)	82*	12	67*	16	0.3	0.2
CCOC(=O)CC1=C(C(=O)OCC)C(c2ccc(OC)c(OC)c2)C(C#N)=C(N)O1 (configuration not stated)	87*	13	74*	-24	0.3	0.1
CSc1nc(Cl)cc(N(CCO)CCO)n1	-32	/	-4	/	1	1.3
COCCNC(=O)CN(c1ccc(C)cc1)S(=O)(=O)c1ccc(SC)cc1	77*	2	98*	-5	0	0.2
SMILES	CYP2C9 inh	CD11b adhes enh	CYP2C19 inhib	Mac1 fbg inh	CYP2C19 act	CYP2C9 act
CC1Cc2ccccc2N1c1ncnc2nc[nH]c12 (configuration not stated)	23	3	14	4	0.9	0.8
COc1ccc(C(O)c2nc3ccccc3s2)cc1 (configuration not stated)	39	0	62*	-2	0.4	0.6
NC(=O)C1=NOC(CNc2ncc(C(F)(F)F)cc2Cl)C1 (configuration not stated)	-171	-2	10	-16	0.9	2.7*
O=C(CN1CCCCC1)Nc1cccc(-n2cnnn2)c1	0	0	35	-5	0.7	1
Cc1ccc(C(=O)CC(=O)c2cccc(F)c2)c(O)c1	72*	-6	95*	14	0	0.3
Cc1cc(/C=N\NC(=O)c2cccs2)c(C)n1-c1ccc2ncccc2c1	45	-5	16	33	0.8	0.5
COc1ccc(C(=O)/C=C\N2CCOCC2)cc1	10	1	14	-12	0.9	0.9
Cc1cc(OC2CCCCC2)nc(-c2ccccc2O)n1	34	-2	2	-3	1	0.7
CN=c1sc2ccccc2n1CC(O)COc1ccccc1 (configuration not stated)	71*	0	96*	10	0	0.3
CCOC(=O)N1CCN(C(=O)C(CC(C)C)NC(=O)C2CCCCC2)CC1 (configuration not stated)	-4	-1	-1	-12	1	1
COc1ccccc1N(CC(=O)Nc1cccnc1)S(=O)(=O)c1ccccc1	100*	1	90*	-9	0.1	0
CCN(CC)c1nc2c(s1)C(=O)CC(C)(C)C2	-4	2	48	2	0.5	1
COC(=O)CCCC(=O)Nc1c(F)c(F)c(F)c(F)c1F	7	-2	9	0	0.9	0.9
COC(=O)c1cc(OC)c(OC)cc1NC(=O)CSc1ccccc1	7	3	65*	5	0.3	0.9
CCN1CCN(c2ncnc3c2oc2nc(C(C)C)c4c(c23)CCC4)CC1	12	0	10	-3	0.9	0.9
Cc1nn(Cc2ccc(F)cc2)c(C)c1NC(=O)c1noc2c1CCCCC2	77*	6	56*	-22	0.4	0.2
Cc1c(C(N)=O)sc2ncn(CC(=O)N3CCC(C)CC3)c(=O)c12	77*	-3	16	-12	0.8	0.2
CNc1nc(Cl)nc(NC(C)(C)C)n1	-173	/	14	/	0.9	2.7*
COc1ccc(S(=O)(=O)N2CCCC(C(=O)NCc3ccncc3)C2)cc1Cl (configuration not stated)	98*	-1	100*	48	0	0
COc1ccc2c(CC(=O)NC3CCCc4ccccc43)coc2c1 (configuration not stated)	/	-3	/	-1	/	/
O=S(=O)(c1cccc(-c2nnc(SCc3nc4ccccc4s3)o2)c1)N1CCOCC1	50	/	51*	/	0.5	0.5
Cc1noc(C)c1C(=O)OCC(=O)NC1CC1	8	6	5	-5	0.9	0.9
